Source: PubChem BioAssay (National Center for Advancing Translational Sciences (NCATS))
ELG1 repair inh: blocks ELG1-dependent DNA repair in HEK293T cells; 2.3% of 330,000 active; AID 504467; Potency, µM (top dose mostly 46.1 µM), without a hit: at the highest dose activity change, negative = inhibition, actives largely listed as inhibitors; HEK293T ELG1-luciferase reporter, luminescence, 16 h; DNA damage induced by 5-fluorouridine; also: potency is read from the fitted curve at half-maximal effect; % is scaled to controls: 0 for no effect and ±100 for the full control effect; nearly all actives have a fitted effect of over 55% in size
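HEK293T cells expressing luciferase-tagged ELG1 (2,000/well) received 5-Fluorouridine plus compound or DMSO for 16 hr at 37 °C. Luciferase was read by ONE-Glo luminescence after 30 min at room temperature.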
RORg inh: inhibitors of mouse ROR gamma transcriptional activity; P51450; Drosophila S2 Gal4-RORgamma UAS-luciferase reporter, 20 h; Potency, µM (titrated, usually from 53.6 µM), without a hit: at the top dose activity change, negative = inhibition, hits mostly inhibitors; 5.4% of 310,000 active; also: potency is read from the fitted curve at half-maximal effect; % is scaled to controls: 0 for no effect and ±100 for the full control effect; nearly all actives have a fitted effect of over 60% in size
Target sequence (P51450 whole entry, looked up, the tested form may be a part): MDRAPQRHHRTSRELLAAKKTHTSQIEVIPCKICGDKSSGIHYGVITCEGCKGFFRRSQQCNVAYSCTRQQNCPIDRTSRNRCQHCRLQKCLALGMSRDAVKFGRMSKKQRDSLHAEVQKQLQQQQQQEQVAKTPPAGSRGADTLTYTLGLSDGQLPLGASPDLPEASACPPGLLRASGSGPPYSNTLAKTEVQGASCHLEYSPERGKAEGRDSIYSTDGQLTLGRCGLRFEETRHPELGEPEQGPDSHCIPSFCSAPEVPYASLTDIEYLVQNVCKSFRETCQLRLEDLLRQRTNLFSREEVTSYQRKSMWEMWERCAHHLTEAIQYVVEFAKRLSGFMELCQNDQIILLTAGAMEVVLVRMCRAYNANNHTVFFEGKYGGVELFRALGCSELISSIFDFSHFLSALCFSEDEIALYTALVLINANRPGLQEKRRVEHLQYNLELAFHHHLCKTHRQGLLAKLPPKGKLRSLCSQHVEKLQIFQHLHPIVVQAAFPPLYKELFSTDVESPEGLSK
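Read-out: Photinus luciferase luminescence; inhibitors lower reporter signal. Insect Schneider cells with Gal4-ROR gamma fusion under metallothionein promoter, UAS reporter; 700 uM final copper sulfate induction, 20 hr, ambient temperature.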
Gal4-VP16 FLuc: Gal4-VP16 reporter inhibition counter-screen | AID 2546 | Drosophila S2 Gal4-VP16 UAS-luciferase, luminescence, 20 h | 3.5% of 310,000 active | Potency, µM (highest dose often 53.6 µM), for the others: at the highest dose activity, negative = inhibition, hits mostly inhibitors;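 also: Gal4-VP16 expression switched on by copper sulfate through the metallothionein promoter; potency is read from the fitted curve at half-maximal effect; % is scaled to controls: 0 for no effect and ±100 for the full control effect; nearly all actives have a fitted effect of over 50% in size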
p53 reactivation: mutant p53 re-activation in reporter cells | H1299 p53-A138V BP100-luciferase reporter, luminescence, 24 h | Potency, µM (doses to about 92.2 µM), for the others: at the highest dose activity change, positive = activation, usual class: activators | 0.063% of 320,000 active; also: potency is read from the fitted curve at half-maximal effect; % of control where 0% means no effect; nearly all actives have a fitted effect of over 45% in size
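p53-null H1299 cells stably carrying temperature-sensitive p53-A138V and a BP100-luciferase reporter were pinned with compounds (4-point, 1:5 series) and held 24 hrs at 37 deg C. Luminescence was read 10 min after detection reagent.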
BRCA1 expr act: activators of BRCA1 expression; MCF7-BRCA1-FFLuc reporter, luminescence, 48 h; response scale: scaled: vehicle 0%, 10 µM genistein 100%; Potency, µM (highest dose often 46.1 µM), for inactives: top-dose activation, usual class: activators; 1.1% of 380,000 active; also: potency is read from the fitted curve at half-maximal effect; nearly all actives have a fitted effect of over 80% in size
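Compounds are tested at multiple concentrations on MCF7 BRCA1-luciferase reporter cells seeded at 2000 per well; after 48 h, a single luminescence end-point is taken and curves fitted to the normalized data.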
Giardia killer: kills Giardia lamblia | Giardia lamblia trophozoite viability | activity change, % at 7.66 µM, hits read low | 0.15% of 340,000 active | AID 540267; in the data active = activity change below about -80%; inconclusive = between about -30% and that limit;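 also: parasites exposed to compound for two days anaerobically before the ATP read; % is scaled to controls: 0 for no effect and ±100 for the full control effect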
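Anaerobic 48 hrs incubation at 37 deg C of 100 trophozoites/well with test compounds; ATPLite 1-Step luminescence, 15-30 min RT, reports cellular ATP as viability.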
* marks the source's active call; other numbers are inactive results; ? = inconclusive; · = not tested or not shown; [ ] = dose if it differs, or a comment. An excerpt weighted towards active compounds, which were near 7.6% of everything screened. Unless noted, calls follow the shape of the dose curve; as a rule, active = well fitted curve in the direction sought with a large enough effect; inconclusive = small, poorly fitted or top-dose-only effect, or another doubt; inactive = no such curve, though single readings can be large; an effect the other way counts as inactive or inconclusive.

SMILES	ELG1 repair inh	RORg inh	Gal4-VP16 FLuc	p53 reactivation	BRCA1 expr act	Giardia killer
Cc1cc(C)nc(NC(=O)c2ccc([N+](=O)[O-])o2)n1	-9%	-34%	-13%	12%	-41%	?
CC(=O)c1ccc(-n2c(SCC(=O)c3c[nH]c4ccccc34)nc3ccccc3c2=O)cc1	?	1.4µM*	-18%	-6%	20%	-13
O=C(N/N=C/C=C/c1ccc([N+](=O)[O-])cc1)c1cccs1	-1%	4µM*	?	1%	0%	-16
COc1ccc(CNc2ccc3c(c2)nc(C)n3C)cc1OC	?	·	·	·	49%	5
CN(c1ccccc1C(=O)N1CCN(c2cccc(Cl)c2)CC1)S(C)(=O)=O	-15%	25%	15%	-8%	-18%	4
Cc1ccc(Cn2cc(C(=O)c3ccc(F)cc3)c(=O)c3cc4c(cc32)OCCO4)cc1	21µM*	20%	3%	3%	-23%	11
COc1cc(/C=C/C(=O)c2cccs2)cc(OC)c1OC	·	7.9µM*	?	·	·	·
CS(=O)(=O)N(CC(=O)N1CCCC1)c1cccc(F)c1	6%	1%	1%	11%	-6%	16
Cc1cc(=O)[nH]c2n[nH]c(-c3ccccc3)c12	?	?	11%	?	11µM*	4
Cc1onc(-c2ccccc2Cl)c1C(=O)NCc1nc(-c2ccc(C(F)(F)F)cc2)no1	15µM*	11%	?	0%	-47%	-1
CCCCN1CNC(=S)N(Cc2ccccc2)C1	10%	4µM*	5.6µM*	5%	-29%	2
O=C(NC(=S)NCc1ccccc1)c1ccc(Br)cc1	·	·	·	·	-4%	-7
COc1cc(OC)c(NC(=S)Nc2cccc(C(C)=O)c2)cc1Cl	-1%	?	0%	9%	-31%	2
O=C(CCN1C(=O)/C(=C/c2ccccc2)SC1=S)NNC(=O)c1ccncc1	8%	-6%	-8%	7%	-12%	-3
CCOC(=O)c1sc(NC(=O)c2ccc(S(=O)(=O)N3CCCCCC3)cc2)nc1-c1ccccc1	13µM*	-11%	7%	2%	-44%	2
COc1ccc(Cc2nnc(NC(=O)Nc3ccccc3OC)s2)cc1	19%	-11%	-5%	2%	-23%	18
FC(F)(F)c1ccccc1NC(=S)NN=C1CCCCCC1	-8%	4.5µM*	?	3%	3%	7
COc1ccc(OC)c(S(=O)(=O)N(C)CC(=O)N2CCCCC2)c1	0%	-37%	-2%	3%	-1%	9
COCCn1c(=S)[nH]c2ncccc2c1=O	?	-22%	-20%	6%	16%	3
CCNC(=S)N/N=C/c1ccco1	-16%	2.2µM*	3.2µM*	8%	41%	17
CCCn1nnc(NC(=O)C(C)C)n1	2%	12%	-2%	6%	0%	24
C/C(=N/Nc1nc(-c2ccccc2)cc(-c2ccc(F)cc2)n1)c1cccc(N)c1	7.3µM*	11µM*	14µM*	?	-60%	1
CCCn1c(Cc2ccccc2)n[nH]c1=S	-4%	16µM*	?	1%	0%	-7
O=C(NC(=S)NCc1ccccc1)c1ccc2c(c1)OCO2	?	7.9µM*	11µM*	?	31%	-3
CCOC(=O)C1=C(CN2CCN(CC)CC2)NC(=O)NC1c1ccc(Cl)cc1 (centres undefined)	·	·	·	·	-2%	·
SMILES	ELG1 repair inh	RORg inh	Gal4-VP16 FLuc	p53 reactivation	BRCA1 expr act	Giardia killer
Oc1ccccc1C(Nc1nccs1)c1ccc2cccnc2c1O (centres undefined)	3.7µM*	?	5µM*	21%	-81%	8
N=C1/C(=C/c2cccn2-c2ccc([N+](=O)[O-])cc2)C(=O)N=C2SC=CN12	10%	8%	-12%	-1%	-28%	6
CCNc1nc(C#N)nc2c1ncn2-c1cc(F)cc(F)c1	7%	·	·	16%	-3%	16
Cc1cccn2c(=O)c3cc(C(=O)NCc4ccc(F)cc4)c(=N)n(CCCN4CCOCC4)c3nc12	·	·	·	·	0%	-13
COc1cc(/C=N/NC(=O)c2cccc([N+](=O)[O-])c2)ccc1OCc1ccccc1	?	3.2µM*	?	-3%	52%	-3
CC(=O)Nc1cccc(-c2ccnc3c2CC(C)(C(=O)Nc2ccc4c(c2)OCO4)O3)c1 (centres undefined)	·	·	·	·	-46%	·
COc1ccccc1C1(CC(=O)Nc2nccs2)CCOC(C(C)C)C1 (centres undefined)	?	11µM*	-8%	-3%	-50%	-7
CCOc1cc(C(=O)O)cc(Cl)c1OCC#N	1%	-6%	4%	21%	-16%	10
CC(=O)Oc1ccc(C2OC(=O)c3ccccc3N2C(C)=O)cc1 (centres undefined)	?	-42%	0%	7%	3%	2
COc1ccc2[nH]c(C)c(CCN(Cc3cccs3)C(=S)Nc3cccc(F)c3)c2c1	16µM*	1.6µM*	?	2%	-64%	-8
O=C(NCCNc1ccc(Cl)cc1[N+](=O)[O-])c1ccccc1F	?	32%	-7%	-23%	?	-18
Cc1nnc(Nc2ccc3c(c2)ncn3C)c2ccccc12	18%	?	?	7%	48%	-3
Cc1sc2ncnc(N/N=C/c3ccccc3O)c2c1C	?	7.9µM*	16µM*	?	-81%	7
O=C/C(=C\Nc1ccc(Cl)cn1)c1nc2ccccc2o1	16%	14µM*	22µM*	10%	-58%	15
Cc1c(NC(=O)c2cccs2)cccc1C(=O)O	?	2%	5%	9%	83%	15
O=C(c1cc(-c2ccccc2Cl)nc2ccccc12)N1CCC1	-1%	·	·	-9%	-17%	-1
